NPR1 antag: antagonists of human natriuretic peptide receptor Npr1; actives 1.6% (n = 76,000); HEK293 hNpr1 GloSensor cGMP, ANP-stimulated luminescence; P16066; Potency, µM (top dose mostly 46.3 µM), usual class: inhibitors; calls by dose curve; note: nearly all actives have a fitted effect of over 60% in size
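HEK293 cells stably expressing human Npr1 and cGMP GloSensor pGS-40F, loaded 2 h with 2% GloSensor reagent, given compound 30 min at room temperature. Luminescence read before and 20 min after 0.1 nM hNppA.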
FLuc inh: inhibitors of firefly (Photinus pyralis) luciferase | Potency, µM (series often up to 115 µM), usual class: inhibitors | purified P. pyralis luciferase, luminescence, biochemical | actives 2.5% (n = 76,000) | P08659; note: nearly all actives have a fitted effect of over 65% in size
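Biochemical qHTS: compound (6-point titration) added to 10uM D-luciferin plus 10uM ATP in Tris acetate pH 7.5 buffer with Mg, Tween-20 and BSA, then purified enzyme at 10nM; light output imaged.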
HEK293 tox: HEK 293 cell cytotoxicity; actives 6.6% (n = 94,000); Potency, µM (top dose mostly 115 µM), usual class: inhibitors; HEK 293 viability, ATP luminescence (CellTiter-Glo), 48-72 h; note: nearly all actives have a fitted effect of over 60% in size
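qHTS cytotoxicity; HEK 293, 250 cells/well; compound pinned; 48 or 72 hr, 37 degree Celsius, 5% CO2, 95% humidity; CellTiter-Glo, 10 min RT; luminescence (ATP).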
3T3 cytotox: kills NIH 3T3 cells; actives 4.3% (n = 94,000); Potency, µM (series often up to 96.7 µM), usual class: inhibitors; NIH 3T3 viability, CellTiter-Glo ATP luminescence, 48-72 h; note: nearly all actives have a fitted effect of over 55% in size
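Cytotoxicity was measured by CellTiter-Glo ATP luminescence after 48 or 72 h compound exposure at 37 °C. Mouse NIH 3T3 fibroblasts were seeded at 400 cells/well and dosed by 23 nL pin transfer.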
GPT2 inhibitor: blocks human glutamate pyruvate transaminase 2. Q8TD30. Recombinant GPT2, coupled pyruvate oxidase/HRP Amplex Red fluorescence. Potency, µM (titrated, usually from 57.7 µM), usual class: inhibitors. actives 0.25% (n = 100,000). AID 1671188; note: nearly all actives have a fitted effect of over 60% in size
Target sequence (Q8TD30 whole entry, looked up): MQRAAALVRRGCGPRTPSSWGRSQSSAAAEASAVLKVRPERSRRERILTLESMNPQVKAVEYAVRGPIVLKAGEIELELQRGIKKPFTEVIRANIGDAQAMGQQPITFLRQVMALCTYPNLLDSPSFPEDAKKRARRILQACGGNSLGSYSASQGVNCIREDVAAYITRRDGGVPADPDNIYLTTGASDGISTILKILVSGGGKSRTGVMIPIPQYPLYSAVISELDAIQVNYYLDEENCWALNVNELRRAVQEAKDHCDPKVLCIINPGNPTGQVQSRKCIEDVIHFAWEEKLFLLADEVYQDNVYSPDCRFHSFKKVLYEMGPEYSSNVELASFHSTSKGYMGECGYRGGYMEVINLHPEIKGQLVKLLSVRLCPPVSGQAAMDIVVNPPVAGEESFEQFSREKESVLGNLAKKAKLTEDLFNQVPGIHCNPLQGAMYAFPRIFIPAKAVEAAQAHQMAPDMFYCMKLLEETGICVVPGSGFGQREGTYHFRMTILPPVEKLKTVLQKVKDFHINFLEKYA
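Fluorescence read-out: pyruvate from GPT2 turnover coupled to pyruvate oxidase, HRP and Amplex Red (0.2mM ThPP, 0.2U/mL PO and HRP, 50uM Amplex final). Substrates 250uM a-KG, 2mM L-alanine; enzyme 10ng/uL; 30 min RT.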
Hits are given with their value; ! = not active in a repeat. The list is not random: actives were taken first. Their share in the collection is about 10%. Unless noted, calls come from the whole dose curve; as a rule, active = well fitted curve in the direction sought with a large enough effect; inconclusive = small, poorly fitted or top-dose-only effect, or another doubt; inactive = no such curve, though single readings can be large; an effect the other way counts as inactive or inconclusive.

O=C(c1ccc(F)cc1)N1Cc2[nH]cnc2C[C@H]1c1nc(-c2ccc3c(c2)OCO3)no1 was read as NPR1 antag inactive, FLuc inh 32µM, HEK293 tox inconclusive, 3T3 cytotox inconclusive and GPT2 inhibitor inactive.
For COc1ccc(-c2cc(N3CCC(NC(=O)c4ccccc4)CC3)n[nH]2)cc1 the results were NPR1 antag inactive, FLuc inh inactive, HEK293 tox inconclusive, 3T3 cytotox inconclusive and GPT2 inhibitor inactive.
Screening CCOCCn1c(=O)[nH]c2cc(C(=O)N(C)Cc3ccsc3)ccc21 returned NPR1 antag inactive, FLuc inh inactive, HEK293 tox inconclusive, 3T3 cytotox inactive and GPT2 inhibitor inactive.
Screening O=c1n(-c2ccc(C(F)(F)F)cc2)nc2n1CCN(Cc1ccccc1)C2 returned NPR1 antag inactive, FLuc inh inactive, HEK293 tox 7.9µM!, 3T3 cytotox inconclusive and GPT2 inhibitor inactive.
`COc1ccc(CN2CCc3nc(C(=O)Nc4ccc(Cl)cc4)oc3CC2)cn1` gave NPR1 antag 3.98µM, FLuc inh inconclusive, HEK293 tox inconclusive, 3T3 cytotox inconclusive and GPT2 inhibitor inactive.
For CC(C)N1CCN(C2CCOC3(CCN(C(=O)Nc4ccccc4F)CC3)C2)CC1 (centres undefined) the results were NPR1 antag inactive, FLuc inh inactive, HEK293 tox inactive, 3T3 cytotox inactive and GPT2 inhibitor inactive.
`COc1ccc(OCC2CN(CCOc3ccccc3)[S+](=O)([O-])c3cccnc3O2)cc1` (centres undefined) gave HEK293 tox inconclusive and 3T3 cytotox inactive.
For Cc1cc(C)n(-c2cccc(CN(C)C(=O)Cn3nnnc3CN3CCOCC3)c2)n1 the results were NPR1 antag inactive, FLuc inh inactive, HEK293 tox inactive, 3T3 cytotox inactive and GPT2 inhibitor inactive.
`CC#CCn1cc2c3c(cccc31)[C@H](CC(C)C)N[C@H](C(=O)NCCOC)C2` gave NPR1 antag inactive, FLuc inh inactive, HEK293 tox inconclusive, 3T3 cytotox inconclusive and GPT2 inhibitor inconclusive.
For Cc1ccsc1C(=O)N1CCCn2cc(-c3cccc(C#N)c3)nc21 the results were NPR1 antag inactive, FLuc inh 32µM, HEK293 tox inconclusive, 3T3 cytotox inactive and GPT2 inhibitor inactive.
For Cc1nc(-c2ccc(F)cc2)n(Cc2cccc(C(F)(F)F)c2)c(=O)c1CCO the results were NPR1 antag inactive, FLuc inh inactive, HEK293 tox 45µM, 3T3 cytotox inconclusive and GPT2 inhibitor inactive.
CN1CC2(CCCN(CC3CC3)C2)c2cc(C(=O)NCCOc3ccccc3)ccc21 (centres undefined) was read as NPR1 antag inactive, FLuc inh inactive, HEK293 tox 100µM, 3T3 cytotox 79µM and GPT2 inhibitor inactive.
`Cc1nn(Cc2ccccc2)c(C)c1[C@@H]1C=C[C@@H](NC(=O)Nc2cccc(C#N)c2)C1` gave NPR1 antag inactive, FLuc inh inactive, HEK293 tox 71µM, 3T3 cytotox inconclusive and GPT2 inhibitor inactive.
`Cc1ccc(C(=O)NC2CCCN(Cc3ccc(-c4cc(C)cc(C)c4)cc3)C2)cc1` (centres undefined) gave HEK293 tox inactive, 3T3 cytotox inactive and GPT2 inhibitor inactive.
Screening COc1ccc(CNC(=O)C2CCN(C(=O)c3ncn4c3COC(c3ccc(C)cc3)C4)CC2)cc1 (centres undefined) returned NPR1 antag inactive, FLuc inh 40µM, HEK293 tox inactive, 3T3 cytotox inactive and GPT2 inhibitor inactive.
COCCNC(=O)[C@@H](C)C1CC[C@@]2(C)Cc3sc(NC(=O)CN(C)C)nc3[C@@H](C)[C@@H]2[C@H]1O (some centres undefined) was read as NPR1 antag inactive, FLuc inh 20µM, HEK293 tox inactive, 3T3 cytotox inactive and GPT2 inhibitor inactive.
`O=C1NC(=NC2CCCCC2)C2(CCCN(CC3CC3)C2)N1c1cc(F)cc(F)c1` (centres undefined) gave HEK293 tox 10µM, 3T3 cytotox 32µM and GPT2 inhibitor inactive.
For COc1ccccc1Nc1ccnc(N2CCC(NC(=O)N(C)C)CC2)n1 the results were HEK293 tox inconclusive, 3T3 cytotox inactive and GPT2 inhibitor inactive.
Screening COc1cccc(CN2C(=O)OC3(CCN(C(=O)Cc4cccc(F)c4)CC3)C2(C)c2cccnc2)c1 (centres undefined) returned NPR1 antag inactive, FLuc inh inactive, HEK293 tox inactive, 3T3 cytotox inconclusive and GPT2 inhibitor inactive.
